Test systems include T-47D breast; BT-549 breast; MDA-MB-435 melanoma; SW-620 colon; MCF7 breast; HCT-116 colon; HCC-2998 colon; KM12 colon.
Common to all, as to assay: NCI-60 one-dose screen, 48 h (100 = growth as untreated, 0 = no growth, -100 = all killed)
Holding throughout (details): 10 µM unless noted

Here are results for 15 compounds from PubChem BioAssay (NCI).

About 83,000 compounds went through this panel and 20% of them were active in at least one assay; those are over-represented in the sample as a whole.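 The test compound was applied at a single concentration to cells in 96-well plates for 48 hours, and percent growth was recorded.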 Unmarked numbers belong to inactive results. The source made the active and inactive calls. The calls were made as follows: active = growth percent below 10; inactive = the rest.

With `O=C(Nc1ccccc1C(F)(F)F)C1=NCCCCN1`, the growth is 101% in the experiment with T-47D breast; 105% in the experiment with BT-549 breast; 100% with MDA-MB-435 melanoma; 92.9% in the experiment on SW-620 colon; 99.7% in the experiment with MCF7 breast; 99.5% in the experiment on HCT-116 colon. Besides, the growth in the experiment on HCC-2998 colon and in the experiment on KM12 colon was 102% throughout.

Take `Nc1ncnc2c1N=C(c1ccc([N+](=O)[O-])cc1)CC(c1ccc3c(c1)OCO3)N2` (stereo not given): the growth is 93% with T-47D breast; 86.6% with BT-549 breast; 94% in the experiment on MDA-MB-435 melanoma; 92% with SW-620 colon; 72.7% in the experiment with MCF7 breast; 83.3% in the experiment with HCT-116 colon. Also, the growth in the experiment with HCC-2998 colon is 53.8%; in the experiment on KM12 colon, 89.4%.

Regarding `COc1ccc(C2=NN(C=O)C(c3ccc(Oc4nc5c(c(=O)n(C)c(=O)n5C)n4C)c(OC)c3)C2)cc1` (stereo not given), the growth in the experiment with T-47D breast was 75.5%; in the experiment with BT-549 breast, 96.9%; with MDA-MB-435 melanoma it was 61.2%; in the experiment on SW-620 colon, 104%; in the experiment with MCF7 breast it was 77.1%; in the experiment on HCT-116 colon it was 83%. Also, the results for the growth in the experiment on HCC-2998 colon and with KM12 colon were 82.3% and 87.5%, respectively.

With `CCC(=C(c1ccc(OCCN(CC)CC)cc1)c1ccc(OCCN(CC)CC)cc1)c1ccc(Cl)cc1`, the growth in the experiment on T-47D breast is -55.4% (active); in the experiment on BT-549 breast, 61.5%; in the experiment with MDA-MB-435 melanoma, -92% (active); in the experiment with SW-620 colon, -75.5% (active); in the experiment on MCF7 breast it was -73.3% (active); with HCT-116 colon it was -87.7% (active). Moreover, the growth with HCC-2998 colon was -91% (active); with KM12 colon, -82.2% (active).

`CC(=O)OCCOc1cc(Cl)c(Cl)cc1Cl`: the growth in the experiment on T-47D breast is 101%; in the experiment on BT-549 breast, 91.7%; in the experiment with MDA-MB-435 melanoma, 106%; in the experiment with SW-620 colon, 104%; in the experiment on MCF7 breast, 104%; in the experiment with HCT-116 colon it was 102%. In addition, the growth with HCC-2998 colon is 97.9%; in the experiment with KM12 colon it was 103%.

In the case of `COC(=O)c1sc(-c2ccc(C)cc2)cc1O`, the growth in the experiment on T-47D breast was 102%; in the experiment on BT-549 breast, 107%; in the experiment on MDA-MB-435 melanoma, 91.9%; in the experiment with SW-620 colon, 103%; in the experiment with MCF7 breast, 96.4%; with HCT-116 colon, 96.6%. The results for the growth with HCC-2998 colon and in the experiment with KM12 colon were 94.7% and 95.8%, respectively.

Consider `CC(=O)O[C@H]1CC[C@@]2(C)C(=CC[C@@H]3[C@@H]2CC[C@]2(C)C(Cl)=C(c4nc5ccc(Cl)cn5c4NC(C)(C)C)C[C@@H]32)C1`, for which the growth is 94.4% with T-47D breast; 105% in the experiment with BT-549 breast; 93.8% in the experiment on MDA-MB-435 melanoma; 98.3% in the experiment with SW-620 colon; 91.9% with MCF7 breast; 86.6% in the experiment on HCT-116 colon. The growth with HCC-2998 colon was 112%; in the experiment with KM12 colon, 94.5%.

On to `O=C(Nc1ncc(Cc2ccccc2)s1)c1cc(-c2ccccc2)nc2ccccc12`, for which the growth was 91.7% with T-47D breast; 99.3% in the experiment on BT-549 breast; 104% in the experiment with MDA-MB-435 melanoma; 96.2% with SW-620 colon; 91.1% in the experiment with MCF7 breast; 95.3% with HCT-116 colon. In addition, the growth in the experiment with HCC-2998 colon was 99.2%; with KM12 colon it was 105%.

For `CCN(CC)CCCNC(=O)c1c2c(n3ccccc13)C(=O)c1ncccc1C2=O`, the growth was -64.4% (active) in the experiment on T-47D breast; -6.67% (active) in the experiment with BT-549 breast; -58.7% (active) with MDA-MB-435 melanoma; -47% (active) in the experiment on SW-620 colon; -52.9% (active) with MCF7 breast; -70.5% (active) with HCT-116 colon. Moreover, the results for the growth with HCC-2998 colon and in the experiment on KM12 colon were -72.5% (active) and -13.2% (active), respectively.

For `CN(C)CCOc1ccc(/C(=C(/CCCCCCCCCC[P+](c2ccccc2)(c2ccccc2)c2ccccc2)c2ccccc2)c2ccccc2)cc1`, the growth is -56.2% (active) in the experiment with T-47D breast; -78.3% (active) with BT-549 breast; -98.1% (active) in the experiment on MDA-MB-435 melanoma; -85% (active) in the experiment on SW-620 colon; -77.9% (active) in the experiment with MCF7 breast; -72% (active) with HCT-116 colon. The growth with HCC-2998 colon is -83.9% (active); with KM12 colon, -80.9% (active).

For the compound `Cc1cccc(CN(Nc2ccccc2)c2ccccc2)n1`, the growth with T-47D breast was 87.2%; in the experiment with BT-549 breast it was 111%; with MDA-MB-435 melanoma it was 103%; in the experiment with SW-620 colon, 107%; in the experiment with MCF7 breast, 93.3%; in the experiment with HCT-116 colon, 95.5%. The growth is 112% in the experiment with HCC-2998 colon and 110% in the experiment on KM12 colon.

For the compound `COc1cc(NC(=O)c2cncnc2Nc2ccc3c(ccn3Cc3cccc(F)c3)c2)cc(OC)c1`, the growth in the experiment on T-47D breast was 70.9%; in the experiment with BT-549 breast, 68.1%; in the experiment on MDA-MB-435 melanoma it was -4.76% (active); with SW-620 colon, 29.6%; in the experiment on MCF7 breast it was 28.2%; in the experiment with HCT-116 colon it was 44.5%. In addition, the growth with HCC-2998 colon is 72.9%; with KM12 colon, 34.8%.

`COc1cc(C2CC(c3cccc(Nc4ccncc4)c3)=Nc3c(N)ncnc3N2)cc(OC)c1OC` (stereo not given): the growth in the experiment on T-47D breast was 62.2%; with BT-549 breast, 113%; in the experiment with MDA-MB-435 melanoma it was 69.7%; in the experiment with SW-620 colon, 90.6%; in the experiment on MCF7 breast it was 57.6%; in the experiment on HCT-116 colon, 87.9%. Moreover, the growth with HCC-2998 colon was 95.4%; in the experiment on KM12 colon, 69%.

Turning to `C=C(C)[C@@H]1CC[C@]2(C(=O)NC(C)=O)CC[C@]3(C)[C@H](CC[C@@H]4[C@@]5(C)CCCNC(C)(C)[C@@H]5CC[C@]43C)[C@@H]12`, the growth in the experiment with T-47D breast is 17.6%; in the experiment with BT-549 breast, 63.1%; with MDA-MB-435 melanoma, -88.7% (active); in the experiment with SW-620 colon, -50% (active); in the experiment with MCF7 breast it was -17.3% (active); with HCT-116 colon, -69.7% (active). Also, the growth is -58.3% (active) with HCC-2998 colon and -2.16% (active) with KM12 colon.

In the case of `CCOC(=O)CC1CSC(N/N=C(/C)c2cccc(C(F)(F)F)c2)=N1` (stereo not given), the growth is 104% in the experiment with T-47D breast; 85.6% in the experiment on BT-549 breast; 101% in the experiment on MDA-MB-435 melanoma; 104% with SW-620 colon; 90.5% in the experiment on MCF7 breast; 96.9% in the experiment with HCT-116 colon. Besides, the growth in the experiment with HCC-2998 colon was 101%; in the experiment with KM12 colon it was 97.7%.
